Results on 89 compounds are retold here after PubChem BioAssay AID2016 (NMMLSC, 2009).

Screen size: about 330,000 compounds; about 1,700 (0.52%) were called active. For the sample, actives were picked, then their nearest neighbours and some compounds at random. Unmarked numbers belong to inactive results.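 How the source made its calls: active means GFP response versus DMSO above a set limit, roughly screen mean plus 3 SD (cut at about 180% in these data); inconclusive means fewer than 70 cells counted for a yeast strain; inactive means the rest.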

A short description of this assay: TOR pathway GLN3 branch reporter MEP2-GFP changes – S. cerevisiae, multiplex flow cytometry, MLPCN library, primary screen (AID 2016).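 Further: median GFP fluorescence of the barcode-gated MEP2-GFP cells per well.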 Conditions: S. cerevisiae MEP2-GFP strain, 3 h, at 10 µM, stronger effect = higher value, 100% = DMSO control level.
For the compound `COc1ccc2[nH]c(=O)c(C3c4cc(OC)c(OC)cc4CCN3C(=O)c3ccco3)cc2c1` (centres undefined), the GFP response vs DMSO was 105%.
For the compound `O=S(=O)(Nc1ccccc1)c1ccc(NS(=O)(=O)c2cccs2)cc1`, the GFP response vs DMSO is 94.2%.
Turning to `Cc1cc(=O)oc2cc(OCC3CC(c4ccccc4Cl)=NO3)ccc12` (centres undefined), the GFP response vs DMSO was 100%.
For the compound `O=C(NCCCn1ccnc1)C1CCCN(S(=O)(=O)c2cc(Cl)ccc2Cl)C1` (centres undefined), the GFP response vs DMSO is 106%.
In the case of `CCc1cccc(C)c1NS(=O)(=O)c1cc(Br)cnc1N`, the GFP response vs DMSO is 105%.
`O=C(NCC1CCCO1)/C(=C\c1ccco1)NC(=O)c1ccccc1` (centres undefined): the GFP response vs DMSO is 102%.
Take `Cn1c(CCC(=O)OCC(=O)NCc2ccccc2Cl)nc(=O)c2ccccc21`: the GFP response vs DMSO was 99.4%.
The same measure for `CCOc1cc(/C=N/NC(=O)OC)ccc1OCCSc1ccc(Cl)cc1`: 94.9%.
As to `Cc1ccc2nnn(Cc3cccc(C(C)(C)C)c3O)c2c1`, the GFP response vs DMSO is 92.5%.
For the compound `O=C(Nc1cccc2cccnc12)c1cccc(Cl)c1`, the GFP response vs DMSO was 567% [may fluoresce violet] (active).
For `O=C(c1cccc(Cl)c1)N1CCN(Cc2ccccc2)CC1`, the GFP response vs DMSO is 110%.
As for `CCc1nc2ccccc2n(CCOCCOCCn2c(=O)c(CC)nc3ccccc32)c1=O`, the GFP response vs DMSO is 105%.
Regarding `Cc1cc(C)c(OCCN2CC(C)OC(C)C2)c(Br)c1` (centres undefined), the GFP response vs DMSO was 101%.
Take `CCOC(=O)c1cnc(SCC(=O)NCc2ccco2)nc1N`: the GFP response vs DMSO was 222% (active).
Regarding `COCCNc1nc2nonc2nc1N1CCCC1c1nccs1` (centres undefined), the GFP response vs DMSO is 90.4%.
As to `COc1ccc2cc1Oc1ccc(cc1)C[C@H]1c3cc(c(OC)cc3CCN1C)Oc1c(O)c(OC)cc3c1[C@H](C2)N(C)CC3`, the GFP response vs DMSO was 99.2%.
Regarding `COc1ccc(C(=O)NC2CC2)cc1OC1CCN(Cc2ccc(SC)cc2)CC1`, the GFP response vs DMSO was 112%.
As to `CCN(CC(=O)NCc1cccs1)C(=O)c1ccc(OC)c(S(=O)(=O)N2CCOCC2)c1`, the GFP response vs DMSO was 96%.
The same measure for `O=C(Cc1ccccc1)NNS(=O)(=O)c1ccc([N+](=O)[O-])cc1`: 94.8%.
Consider `Nc1c(-c2ccccc2)nnn1Cc1ccccc1`, for which the GFP response vs DMSO was 96.3%.
For `Cc1noc(C)c1NC(=O)Nc1ccc2c(c1)C(=O)N([C@H](C)CO)C[C@H](C)[C@@H](CN(C)C(=O)Nc1ccc(C(F)(F)F)cc1)O2`, the GFP response vs DMSO is 103%.
On to `CC(=O)N(C)c1ccc(NC(=O)C(F)(F)F)cc1`, for which the GFP response vs DMSO is 100%.
Take `CCS(=O)(=O)Nc1ccc(C2=NN(C(C)=O)C(c3cccs3)C2)cc1` (centres undefined): the GFP response vs DMSO is 107%.
As for `Cc1cc(=O)oc2c3c(cc(OCC(=O)NCCC(=O)N[C@@H](C)C(=O)O)c12)OC(C)(C)CC3`, the GFP response vs DMSO is 92.9%.
On to `COc1ccc(-n2nnnc2SCc2nc(N)nc(N3CCOCC3)n2)cc1`, for which the GFP response vs DMSO was 283% [may fluoresce violet] (active).
Turning to `COc1ccccc1CN1CCN(Cc2cc(OC)c(OC)cc2OC)CC1`, the GFP response vs DMSO was 114%.
With `COc1ccc(C(=O)Nc2cccc(S(C)(=O)=O)c2)cc1`, the GFP response vs DMSO is 112%.
Turning to `COc1ccc(NC(=O)CSc2nncc(=O)n2N)cc1OC`, the GFP response vs DMSO was 104%.
The same measure for `COc1cc(Cl)c(C)cc1NC(=O)CSc1nnc(CN2CCCC2)o1`: 105%; for `CCN(CC)Cc1csc2ccc(Br)cc12`: 200% (active); for `Clc1ccc(CN2CCCCCC2)cc1Cl`: 111%.
Under `CC12c3ccccc3C(c3ccccc31)C1C(=O)N(Cc3cccnc3)C(=O)C12` (centres undefined) stands 107%.
As for `COc1ccccc1P(=O)(c1ccccc1)c1ccccc1NC(C)=O` (centres undefined), the GFP response vs DMSO was 83.1%.
The same measure for `O=[N+]([O-])c1ccc(N2CCN(S(=O)(=O)c3ccc4ccccc4c3)CC2)cc1NCc1ccco1`: 91.1%; for `CC(NCC(=O)Nc1cc(Cl)cc(Cl)c1)c1ccccc1` (centres undefined): 91.3%; for `Cc1cccc(-c2nc(CS(=O)CC(=O)NC(C)CCc3ccccc3)c(C)o2)c1` (centres undefined): 98.7%.
As to `CN1CCN(C(=O)Cn2c(C(F)(F)F)nc3ccccc32)CC1`, the GFP response vs DMSO was 103%.
Turning to `C[N+](C)(C)CCNC(=O)c1cc[n+](Cc2ccccc2)c(/C=N/O)c1`, the GFP response vs DMSO is 104%.
Turning to `Cc1cc(=O)oc2cc(NC(=O)C(C)Oc3ccccc3)ccc12` (centres undefined), the GFP response vs DMSO is 99.1%.
Turning to `Cc1cccc(Nc2nc3c(S(=O)(=O)c4ccccc4)nnn3c3ccccc23)c1C`, the GFP response vs DMSO was 1130% [may fluoresce green] (active).
Turning to `COc1ccc(CNC(=O)COC(=O)C(CCSC)N2C(=O)c3ccccc3C2=O)cc1` (centres undefined), the GFP response vs DMSO was 106%.
As to `COc1ccc(Cl)cc1NC(=O)COC(=O)C(CC(C)C)N1C(=O)C2CC=CCC2C1=O` (centres undefined), the GFP response vs DMSO is 90.8%.
The same measure for `Cc1ccc(SCCSc2ncccn2)cc1`: 106%.
For the compound `CCc1ccccc1OCC(=O)Nc1ccc2c(c1)OCCO2`, the GFP response vs DMSO is 366% [may fluoresce violet] (active).
As for `COc1ccc(-n2nc(C(=O)NCC(=O)N3CCCCCC3)c3ccccc3c2=O)cc1Cl`, the GFP response vs DMSO is 107%.
The same measure for `CCOC(=O)N1CCN(S(=O)(=O)c2ccc(Br)cc2)CC1`: 576% [may fluoresce violet] (active).
As for `CCOc1ccc(CN(C)C(=O)c2ccc(=O)[nH]c2)cc1`, the GFP response vs DMSO was 104%.
Under `Cc1cccc(NC(=O)c2ccc3nsnc3c2)c1C` stands 100%.
For `COc1c(O)ccc2c1CN1CCc3cc4c(cc3C1C2)OCO4` (centres undefined), the GFP response vs DMSO is 205% (active).
For the compound `CCC(C)(C)NC(=O)C(c1cccn1C)N(Cc1ccc(C)cc1)C(=O)Cn1nnc2ccccc21` (centres undefined), the GFP response vs DMSO is 200% [may fluoresce violet] (active).
The same measure for `COCCNC(=O)C(c1ccc(C)cc1)N(C(=O)CCC(=O)Nc1ccccn1)c1cccc(C)c1` (centres undefined): 107%; for `CC(C)(C)c1ccc(C(CC(=O)O)NS(=O)(=O)Cc2ccccc2)cc1` (centres undefined): 98.8%.
Regarding `O=C(CN1CCCC1)N1CCN(c2ccccc2)CC1`, the GFP response vs DMSO was 91.7%.
As to `CCN1/C(=C/c2ccc3ccc(C)cc3[n+]2CC)Sc2ccccc21`, the GFP response vs DMSO was 351% [may fluoresce green] (active).
As for `NC1=NC(c2ccc([N+](=O)[O-])cc2)N(c2ccc(F)cc2)C(N)=N1` (centres undefined), the GFP response vs DMSO is 107%.
Under `CC(CN1CCOCC1)OC(=O)c1ccc(C(C)(C)C)cc1` (centres undefined) stands 110%; under `COc1ccc(/C=N/Nc2ncnc3sc4c(c23)CCCC4)cc1O`, 106%; under `CCC(Oc1ccccc1)C(=O)NCc1cccnc1` (centres undefined), 101%.
Regarding `C/C(=N\NC(=O)c1cccnc1)c1ccc(-n2ccnc2)cc1`, the GFP response vs DMSO is 89.5%.
In the case of `Cc1ccc(C2(c3ccc(C)cc3)NC(=O)N(Cc3c(C)noc3C)C2=O)cc1`, the GFP response vs DMSO is 91.9%.
Regarding `C/C(=N\NC(=O)c1ccc2ccccc2c1)c1cccnc1`, the GFP response vs DMSO was 91.2%.
Under `CCN(CC)c1ccc([N+](=O)[O-])cc1C(=O)O` stands 109%.
As for `CCOC(=O)N1CCN(C(=O)COc2ccc(Cl)cc2C)CC1`, the GFP response vs DMSO is 184% [may fluoresce violet] (active).
Under `CC(C)(C)NC(=O)C(c1ccco1)N(Cc1ccc2c(c1)OCO2)C(=O)Cn1nnc2ccccc21` (centres undefined) stands 101%.
In the case of `O=c1c(-c2cccc(Cl)c2)c[nH]n1-c1ccccc1`, the GFP response vs DMSO is 193% [may fluoresce violet] (active).
Regarding `Cn1c(=O)n(C)c(=O)n(CC(=O)N2CCCCC2)c1=O`, the GFP response vs DMSO was 95.9%.
With `CC(C)CC(CO)N1CCN(C(=O)c2ccc(Cl)cc2Cl)CCC1=O` (centres undefined), the GFP response vs DMSO was 96.1%.
In the case of `Cc1ccc(C2Nc3cccc4cccc(c34)N2)cc1`, the GFP response vs DMSO is 110%.
Turning to `COc1cccc(-n2c(SCC(=O)NC3CCS(=O)(=O)C3)nc3ccccc3c2=O)c1` (centres undefined), the GFP response vs DMSO is 109%.
Regarding `O=C(CS(=O)(=O)c1cn(Cc2ccc(Cl)cc2)c2ccccc12)N1CCOCC1`, the GFP response vs DMSO was 91.9%.
Take `NC(=O)c1nsc(C(=O)N(CCCN2CCOCC2)C(C(=O)NC2CCCCC2)c2ccc(Cl)cc2)c1N` (centres undefined): the GFP response vs DMSO is 238% [may fluoresce violet] (active).
Consider `CC(=O)Nc1ccc(NC(=O)CC2CCCC2)cc1`, for which the GFP response vs DMSO is 779% [may fluoresce violet] (active).
`COc1ccc(C)cc1NC(=O)CN1c2cccc3cccc(c23)S1(=O)=O`: the GFP response vs DMSO is 101%.
Regarding `CCOCCn1c(C(C)C)nc2ccccc21`, the GFP response vs DMSO is 94.3%.
For the compound `O=C(COc1cc2oc(=O)c3c(c2cc1Cl)CCC3)NCCCN1CCOCC1`, the GFP response vs DMSO is 113%.
Under `C/C(=N\NS(=O)(=O)c1ccc(Cl)cc1)c1ccc(NC(=O)c2ccco2)cc1` stands 102%; under `O=C1C2N=NN(CC(=O)N3N=C(c4cccc5ccccc45)CC3c3ccccc3)C2C(=O)N1c1ccccc1` (centres undefined), 299% [may fluoresce violet] (active).
Regarding `Cc1ccc(N(C(=O)CNC(=O)c2ccco2)C(C(=O)NC2CCCC2)c2ccncc2)cc1` (centres undefined), the GFP response vs DMSO is 359% [may fluoresce violet] (active).
Under `COc1ccc(CN2CCCC(C(=O)c3ccc(Cl)cc3)C2)cc1Cn1cncn1` (centres undefined) stands 99.8%; under `CSc1ncccc1C(=O)NCc1ccccc1Cl`, 107%.
As to `CC(=O)Nc1ccc(Nc2nc3c(S(=O)(=O)c4ccc(C)c(C)c4)nnn3c3ccccc23)cc1`, the GFP response vs DMSO was 103%.
Consider `Fc1ccc(/C=N/Nc2nc(-c3cccnc3)nc3ccccc23)cc1`, for which the GFP response vs DMSO is 195% (active).
For `COc1ccc(CSc2nnnn2-c2ccc(C(=O)O)cc2)cc1`, the GFP response vs DMSO is 114%.
As for `Nc1nc(Sc2ncccc2[N+](=O)[O-])n[nH]1`, the GFP response vs DMSO is 96.3%.
On to `Cc1nc2c(ncn2-c2ccccc2)c(=O)n1NC(=O)CN1CCCC1`, for which the GFP response vs DMSO is 194% [may fluoresce violet] (active).
`O=C(OCC(=O)N1CCCCCC1)c1ccc(Cl)nc1`: the GFP response vs DMSO is 105%.
`Cc1cc(C)n(-c2ccc(NC(=O)C3CCCCN3C(=O)c3cccs3)cc2)n1` (centres undefined): the GFP response vs DMSO was 92.9%.
The same measure for `O=C(NCc1ccco1)C1CCCN(S(=O)(=O)c2cccc3nonc23)C1` (centres undefined): 97.8%.
On to `CC1CCN(S(=O)(=O)c2nnc(NC(=O)COc3ccccc3F)s2)CC1`, for which the GFP response vs DMSO was 98.5%.
